HP1b binding inh: HTS for Inhibitors of HP1-beta Chromodomain Interactions with Methylated Histone Tails. Chromobox protein homolog 1 (Homo sapiens), P83916. AlphaScreen HP1-beta / biotin-H3K9me3 peptide binding. Potency, µM (top dose mostly 114 µM), inactives show top-dose activity change, negative = inhibition, actives largely listed as inhibitors. hit rate 0.56% among 390,000. AID 540317, 2011; note: nearly all actives have a fitted effect of over 70% in size
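AlphaScreen: HP1-beta (50 nM) preformed 30 min with biotin-H3(1-18)K9me3 peptide (50 nM) in PBS pH 7.4, 0.01% Tween-20. Compound added for 30 min at RT, then streptavidin donor/nickel chelate acceptor beads (10 ug/mL) for 30 min.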
BAZ2B block: qHTS Assay for Inhibitors of BAZ2B. AlphaScreen BAZ2B-H3K14Ac peptide displacement. Bromodomain adjacent to zinc finger domain protein 2B (Homo sapiens), Q9UIF8. hit rate 4.4% among 360,000. AID 504333, 2011. Potency, µM (titrated, usually from 114 µM), for the others: at the top dose activity change, negative = inhibition, usual class: inhibitors; note: % is set by controls: 0 for no effect and ±100 for the full control effect; nearly all actives have a fitted effect of over 60% in size
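AlphaScreen luminescence quantifies BAZ2B engagement of H3K14Ac peptide; the protein and biotinylated peptide are both at 50 nM final, buffer PBS pH 7.4 with 0.01% Tween-20, all steps at room temperature.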
TDP1 block: qHTS Assay for Inhibitors of Tyrosyl-DNA Phosphodiesterase (TDP1) | Tyrosyl-DNA phosphodiesterase 1 (Homo sapiens), Q9NUW8 | recombinant TDP1, AlphaScreen DNA substrate cleavage | Potency, µM (top dose mostly 130 µM), for the others: top-dose activity change, negative = inhibition, usual class: inhibitors | hit rate 0.28% among 350,000 | AID 485290, 2010; note: % is set by controls: 0 for no effect and ±100 for the full control effect; nearly all actives have a fitted effect of over 40% in size
Target sequence (Q9NUW8 whole entry, looked up): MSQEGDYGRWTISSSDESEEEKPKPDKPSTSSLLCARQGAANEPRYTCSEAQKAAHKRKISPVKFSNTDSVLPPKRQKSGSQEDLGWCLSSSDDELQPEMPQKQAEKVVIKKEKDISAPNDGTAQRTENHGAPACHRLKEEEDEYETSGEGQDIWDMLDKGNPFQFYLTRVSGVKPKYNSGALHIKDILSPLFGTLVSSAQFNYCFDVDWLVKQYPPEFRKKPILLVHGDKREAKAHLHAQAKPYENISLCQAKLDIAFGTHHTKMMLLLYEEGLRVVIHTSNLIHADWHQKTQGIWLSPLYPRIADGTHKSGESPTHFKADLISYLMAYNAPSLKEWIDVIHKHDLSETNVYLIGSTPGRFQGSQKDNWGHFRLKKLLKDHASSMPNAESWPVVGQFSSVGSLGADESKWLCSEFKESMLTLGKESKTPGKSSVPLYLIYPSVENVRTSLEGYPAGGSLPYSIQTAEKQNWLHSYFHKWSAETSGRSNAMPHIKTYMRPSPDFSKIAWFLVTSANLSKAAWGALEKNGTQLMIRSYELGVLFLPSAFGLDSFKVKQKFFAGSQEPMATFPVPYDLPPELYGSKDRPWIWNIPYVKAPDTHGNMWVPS
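Recombinant human Tdp1 (E. coli-expressed, 1 nM final) preincubated with compounds 15 min at room temperature, then 5'-biotin/3'-phosphotyrosine-FITC DNA substrate (15 nM final) added for 5 min. AlphaScreen beads (10 ug/ml final) added 10 min; cleavage lowers signal.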
G9a inh: qHTS Assay for Inhibitors of Histone Lysine Methyltransferase G9a. G9a H3K9 monomethylation, AlphaScreen, 2 h. hit rate 8.8% among 350,000. Potency, µM (titrated, usually from 102 µM), for the others: at the top dose activity, negative = inhibition, usual class: inhibitors. Histone-lysine N-methyltransferase EHMT2 (Homo sapiens), Q96KQ7. AID 504332, 2011; note: % is set by controls: 0 for no effect and ±100 for the full control effect; nearly all actives have a fitted effect of over 75% in size
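Signal arises when biotinylated H3K9 peptide, once monomethylated, bridges streptavidin donor and antibody-captured acceptor beads. Enzyme at 20 nM was preincubated 15 min with test compounds; peptide 500 nM and SAM 20 uM then reacted for 2 h.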
JMJD2A Tudor inh: qHTS Assay for Inhibitors of JMJD2A-Tudor Domain; Lysine-specific demethylase 4A (Homo sapiens), O75164; AlphaScreen JMJD2A-Tudor / H3K4me3 peptide binding; Potency, µM (titrated, usually from 114 µM), inactives show at the top dose activity change, negative = inhibition, hits mostly inhibitors; hit rate 4.4% among 390,000; AID 504339, 2011; note: % is set by controls: 0 for no effect and ±100 for the full control effect; nearly all actives have a fitted effect of over 50% in size
Sfp PPTase inh: qHTS Assay for Inhibitors of Bacillus subtilis Sfp phosphopantetheinyl transferase (PPTase) | 4'-phosphopantetheinyl transferase ffp (Bacillus subtilis), Q9F4F7 | Biochemical Sfp PPTase activity, qHTS | Potency, µM, inactives show largest response in the series, negative = inhibition, most hits filed as inhibitors | hit rate 3.5% among 310,000;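 note: the enzyme is Sfp with the accession as filed and its product quenches rhodamine fluorescence; 0% = enzyme reaction without inhibitor and -100% = no enzyme wells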
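Reaction rates are the 30-min fluorescence difference (ex 525, em 598 nm) in wells containing 15 nM Sfp, 5 uM rhodamine-CoA and 12.5 uM BHQ-2-YbbR at pH 7.6 with 10 mM MgCl2.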
Active calls of the source: *; ! = not active in a repeat; [ ] = another dose, or the depositor's remark. This is a sample that favours compounds with a hit; in the whole collection about 12% have one here. Calls come from the whole dose curve; as a rule, active = well fitted curve in the direction sought with a large enough effect; inconclusive = small, poorly fitted or top-dose-only effect, or another doubt; inactive = no such curve, though single readings can be large; an effect the other way counts as inactive or inconclusive. Potency is the fitted concentration of half-maximal effect.

Screening CCn1c2ccccc2c2nc3ccccc3nc21 returned HP1b binding inh 194.5%, BAZ2B block 128.8%, TDP1 block -8.1%, G9a inh 53.9%[59 µM], JMJD2A Tudor inh 136.9% and Sfp PPTase inh -18.0%.
`COc1ccc(Cl)cc1NC(=S)NCc1ccccn1` gave HP1b binding inh 10.4%, BAZ2B block -7.0%, TDP1 block 0.6%, G9a inh 20µM*, JMJD2A Tudor inh -14.1% and Sfp PPTase inh inconclusive.
CCCOc1ccc(/C=C2/C(=O)ON=C2C)cc1Cl was read as HP1b binding inh 16.6%, BAZ2B block -9.7%, G9a inh 28.2µM*, JMJD2A Tudor inh 6.4% and Sfp PPTase inh 50.1µM*.
Screening NC(=O)C1CC12c1ccccc1-c1ccccc12 (configuration not stated) returned HP1b binding inh 20.7%, BAZ2B block 1.7%, G9a inh -1.7%, JMJD2A Tudor inh -14.0% and Sfp PPTase inh 7.9%.
COC(=O)c1ccc(/C=N/N2CCN(Cc3ccccc3)CC2)cc1 was read as HP1b binding inh 11.5%, BAZ2B block -8.4%, TDP1 block 1.0%, G9a inh inconclusive, JMJD2A Tudor inh -19.8% and Sfp PPTase inh inconclusive.
COc1ccc(NC(=O)c2cccnc2)cc1 was read as HP1b binding inh 30.3%, BAZ2B block 5.8%, G9a inh 50.6%, JMJD2A Tudor inh -7.5% and Sfp PPTase inh 33.3%.
`COc1ccc(-n2c(SCC(=O)Nc3ccc(C(N)=O)cc3)nc3ccccc3c2=O)cc1OC` gave HP1b binding inh -13.5%, BAZ2B block -28.3%, G9a inh 50.1µM*, JMJD2A Tudor inh -21.0% and Sfp PPTase inh -14.0%.
Clc1ccc(C2=NNC(=NCc3ccccc3)SC2)cc1 was read as HP1b binding inh -3.1%, BAZ2B block inconclusive, TDP1 block -2.5%, G9a inh -45.1%, JMJD2A Tudor inh inconclusive and Sfp PPTase inh inconclusive.
COc1ccc(-c2nnc3ccc(SCC(=O)NCc4ccco4)nn23)cc1 was read as HP1b binding inh 8.1%, BAZ2B block inconclusive, TDP1 block 79.4µM*, G9a inh inconclusive, JMJD2A Tudor inh -17.9% and Sfp PPTase inh -7.7%.
Cn1c(SCc2ccc(Br)cc2)nnc1-c1ccccn1 was read as HP1b binding inh 3.4%, BAZ2B block 79.4µM*, TDP1 block 1.4%, G9a inh inconclusive, JMJD2A Tudor inh -5.4% and Sfp PPTase inh 9.4%.
For Cc1ccc(NC(=O)Cn2c(=O)n(Cc3nc(C)no3)c(=O)c3cc4c(cc32)OCO4)c(Cl)c1 the results were HP1b binding inh -6.6%, BAZ2B block -5.3%, TDP1 block 5.6%, G9a inh -24.1%[59 µM] and JMJD2A Tudor inh -17.2%.
Screening C=C(C)C(=O)N1CC2(CC(c3cccc(NC(=O)/C=C\C)c3)=NO2)C[C@H]1C(N)=O (some centres not stated) returned HP1b binding inh 39.6%, BAZ2B block 8.4%, TDP1 block 3.5%, G9a inh 14.3%[59 µM], JMJD2A Tudor inh 5.6% and Sfp PPTase inh 18.2%.
CCOc1ccc(-c2nnc3ccc(SCC(=O)Nc4nc5ccc(C)cc5s4)nn23)cc1 was read as HP1b binding inh 52.0%, BAZ2B block 2.4%, TDP1 block 4.6%, G9a inh 44.7µM*, JMJD2A Tudor inh -7.1%[57.1 µM] and Sfp PPTase inh inconclusive.
Screening C=CCN1C(c2ccc(OCC)cc2)=CS/C1=C(\C#N)c1nnc2n1CCCCC2 returned HP1b binding inh -5.1%, BAZ2B block inconclusive, TDP1 block 5.6%, G9a inh 3.55µM*, JMJD2A Tudor inh inconclusive and Sfp PPTase inh inconclusive.
For Clc1ccc(C(c2ccccc2)N2CCN(c3ccccn3)CC2)cc1 (configuration not stated) the results were HP1b binding inh -12.5%, BAZ2B block -14.0%, TDP1 block 2.6%, G9a inh 29.0%, JMJD2A Tudor inh -8.4% and Sfp PPTase inh -1.5%.
`CCOc1cc(N2CCOCC2)c(OCC)cc1NC(=O)c1c(-c2ccccc2Cl)noc1C` gave HP1b binding inh inconclusive, BAZ2B block 39.8µM*, TDP1 block 9.6%, G9a inh 35.5µM*, JMJD2A Tudor inh 44.7µM* and Sfp PPTase inh 0.2%.
Screening COC(=O)c1cccc(NC(=S)NCc2ccc(Cl)cc2)c1 returned HP1b binding inh 50.3%, BAZ2B block -3.1%, TDP1 block -2.6%, G9a inh 15.1%[59 µM], JMJD2A Tudor inh 4.2% and Sfp PPTase inh 19.5%.
`O=C(CSc1nnnn1-c1ccc(Cl)c(C(=O)O)c1)NC(c1ccccc1)c1ccccc1` gave HP1b binding inh 16.9%, BAZ2B block 6.3%, G9a inh -8.8%, JMJD2A Tudor inh -0.7% and Sfp PPTase inh 13.4%.
For O=C(CCS(=O)(=O)c1ccccc1)Nc1ccc(N2CCOCC2)cc1 the results were HP1b binding inh 7.2%, BAZ2B block -26.1%, TDP1 block -1.2%, G9a inh 56.2µM*, JMJD2A Tudor inh -25.9% and Sfp PPTase inh 7.7%.
Screening COc1ccc(NC(=O)C2CCCN2C(=O)NC2CCCCC2)c(OC)c1 (configuration not stated) returned HP1b binding inh 53.0%, BAZ2B block -12.9%, G9a inh 17.8%, JMJD2A Tudor inh 2.8% and Sfp PPTase inh 12.4%.
CCC(CO)Oc1cc(NCc2ccc(C(C)(C)C)cc2)c2ncn(C(C)C)c2c1 (configuration not stated) was read as HP1b binding inh -17.1%, TDP1 block 7.5% and JMJD2A Tudor inh 25.1µM*.
CCNc1nnc(SCC(=O)NC2CCCCCC2)s1 was read as HP1b binding inh -0.5%, BAZ2B block 9.4%, TDP1 block 6.9%, G9a inh 3.55µM* and JMJD2A Tudor inh -7.6%.
CC1CN(CCOc2ccccc2C(C)C)CC(C)O1 (configuration not stated) was read as HP1b binding inh inconclusive, BAZ2B block inconclusive, G9a inh 10µM*, JMJD2A Tudor inh 22.4µM* and Sfp PPTase inh inconclusive.
CCOc1ccc(C2C(C(C)=O)=C(O)C(=O)N2CCc2c[nH]c3ccccc23)cc1 (configuration not stated) was read as HP1b binding inh 15.8%, BAZ2B block inconclusive, TDP1 block 2.6%, JMJD2A Tudor inh -26.9% and Sfp PPTase inh -11.1%.

Screening data: PubChem BioAssay, National Center for Advancing Translational Sciences (NCATS)
